Test results published in PubChem BioAssay (NCATS).
Inconclusive results are not listed. The source made the active and inactive calls. The call rests on the fitted dose curve; in most records, active means well fitted inhibition curve with a large enough effect; inconclusive means small, poorly fitted or top-dose-only effect; inactive means no such curve, though single readings can be large or run the other way.

Assays:
[1] = biological target: Cytochrome P450 2C9 (Homo sapiens) (UniProt P11712); assay: qHTS Assay for Inhibitors and Substrates of Cytochrome P450 2C9 (AID 883); further: nearly all actives have a fitted effect of over 60% in size
Sequence of Cytochrome P450 2C9 (Homo sapiens) (P11712 whole entry, looked up): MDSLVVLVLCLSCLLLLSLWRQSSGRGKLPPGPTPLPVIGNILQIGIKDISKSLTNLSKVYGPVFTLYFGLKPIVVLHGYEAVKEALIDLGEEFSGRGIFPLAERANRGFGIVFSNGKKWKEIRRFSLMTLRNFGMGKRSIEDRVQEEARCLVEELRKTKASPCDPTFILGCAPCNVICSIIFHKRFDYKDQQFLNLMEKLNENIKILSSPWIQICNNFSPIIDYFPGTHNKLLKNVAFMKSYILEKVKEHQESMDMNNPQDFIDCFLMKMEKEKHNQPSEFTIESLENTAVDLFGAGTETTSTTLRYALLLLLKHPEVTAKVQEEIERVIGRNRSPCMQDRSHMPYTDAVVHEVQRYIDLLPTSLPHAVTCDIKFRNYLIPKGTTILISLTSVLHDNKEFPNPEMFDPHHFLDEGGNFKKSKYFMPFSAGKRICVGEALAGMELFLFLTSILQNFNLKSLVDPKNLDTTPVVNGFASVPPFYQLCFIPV
Procedure, shortened: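 CYP2C9 deoxyluciferin hydroxylation, 37C, 60 min with NADPH regeneration; 10nM enzyme, 100uM Luciferin-H (KM). Glo detection reagent stopped reaction; luminescence normalized to sulphaphenazole (57uM) full inhibition.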

[2] = biological target: Cytochrome P450 3A4 (Homo sapiens) (UniProt P08684); assay: qHTS Assay for Inhibitors and Substrates of Cytochrome P450 3A4 (AID 884); further: series mostly up to about 57 µM; nearly all actives have a fitted effect of over 50% in size
Sequence of Cytochrome P450 3A4 (Homo sapiens) (P08684 whole entry, looked up): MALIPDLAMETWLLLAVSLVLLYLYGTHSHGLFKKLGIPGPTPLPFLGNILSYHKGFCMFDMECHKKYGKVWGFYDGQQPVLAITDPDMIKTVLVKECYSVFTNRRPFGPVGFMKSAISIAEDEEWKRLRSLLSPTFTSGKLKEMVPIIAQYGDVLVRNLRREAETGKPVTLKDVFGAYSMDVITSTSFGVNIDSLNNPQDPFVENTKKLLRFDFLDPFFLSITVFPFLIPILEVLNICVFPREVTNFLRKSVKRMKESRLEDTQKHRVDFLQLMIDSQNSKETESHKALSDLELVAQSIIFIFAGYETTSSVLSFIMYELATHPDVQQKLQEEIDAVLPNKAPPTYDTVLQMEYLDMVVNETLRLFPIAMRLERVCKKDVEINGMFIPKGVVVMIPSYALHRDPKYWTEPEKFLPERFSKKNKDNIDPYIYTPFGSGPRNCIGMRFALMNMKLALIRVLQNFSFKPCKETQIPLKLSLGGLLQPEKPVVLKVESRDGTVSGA
Procedure, shortened: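 20 nM human CYP3A4 with 25 uM Luciferin-PPXE (at KM) in 200 mM KPO4, preincubated 10 min with compound; NADPH regeneration started a 60 min RT reaction. Luciferin detected by luminescence, normalized to 57 uM ketoconazole as full inhibition.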

[3] = biological target: Cytochrome P450 2D6 (Homo sapiens) (UniProt P10635); assay: qHTS Assay for Inhibitors and Substrates of Cytochrome P450 2D6 (AID 891);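 further: luciferin methyl ether substrate demethylated by CYP2D6 with NADPH regeneration; nearly all actives have a fitted effect of over 60% in size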
Sequence of Cytochrome P450 2D6 (Homo sapiens) (P10635 whole entry, looked up): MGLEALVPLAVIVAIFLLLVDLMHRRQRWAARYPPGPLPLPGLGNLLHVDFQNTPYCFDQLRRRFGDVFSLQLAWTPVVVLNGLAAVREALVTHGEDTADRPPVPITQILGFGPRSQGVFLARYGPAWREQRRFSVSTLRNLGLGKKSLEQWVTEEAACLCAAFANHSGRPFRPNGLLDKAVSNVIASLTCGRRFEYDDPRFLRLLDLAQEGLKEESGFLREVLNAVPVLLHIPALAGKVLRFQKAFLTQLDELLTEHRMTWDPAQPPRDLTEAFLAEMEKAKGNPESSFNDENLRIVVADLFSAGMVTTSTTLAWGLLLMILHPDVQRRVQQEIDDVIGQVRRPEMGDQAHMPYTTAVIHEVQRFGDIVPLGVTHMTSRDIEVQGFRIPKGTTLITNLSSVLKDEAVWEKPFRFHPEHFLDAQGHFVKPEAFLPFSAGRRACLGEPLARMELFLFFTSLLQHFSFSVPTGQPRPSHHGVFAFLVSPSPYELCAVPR
Procedure, shortened: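 Human CYP2D6 (5 nM) with 30 uM Luciferin-ME EGE (at Km) in 100 mM KPO4, compound preincubated 10 min, then NADPH regeneration system for 60 min at room temperature. Luciferin read by luminescence; normalized to 1.43 uM quinidine.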

[4] = biological target: Cytochrome P450 2C19 (Homo sapiens) (UniProt P33261); assay: qHTS Assay for Inhibitors and Substrates of Cytochrome P450 2C19 (AID 899); further: nearly all actives have a fitted effect of over 60% in size; further: potency means the concentration at half of the fitted maximal effect
Sequence of Cytochrome P450 2C19 (Homo sapiens) (P33261 whole entry, looked up): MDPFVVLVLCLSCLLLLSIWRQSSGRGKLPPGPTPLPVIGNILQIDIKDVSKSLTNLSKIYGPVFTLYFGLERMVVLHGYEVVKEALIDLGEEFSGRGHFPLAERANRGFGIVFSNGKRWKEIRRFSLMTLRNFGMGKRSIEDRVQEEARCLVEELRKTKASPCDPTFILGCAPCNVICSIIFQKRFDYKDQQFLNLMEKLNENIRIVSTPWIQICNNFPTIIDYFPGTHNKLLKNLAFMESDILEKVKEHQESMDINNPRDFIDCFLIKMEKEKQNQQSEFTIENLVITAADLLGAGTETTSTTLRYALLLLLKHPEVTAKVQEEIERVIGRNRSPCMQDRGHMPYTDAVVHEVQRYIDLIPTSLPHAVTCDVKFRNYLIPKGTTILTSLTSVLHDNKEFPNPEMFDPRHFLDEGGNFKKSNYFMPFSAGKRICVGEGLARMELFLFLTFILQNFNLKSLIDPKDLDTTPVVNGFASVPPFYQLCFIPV
Procedure, shortened: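 In 50mM KPO4, the reaction held 5nM enzyme and KM-level (10uM) Luciferin-H EGE; it ran 60 min at 37C after NADPH regeneration and a 10 min compound preincubation. Luminescence values were scaled to 57uM ketoconazole as complete inhibition.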
On the % scale 0 is the no-effect control and ±100 the full control effect.

COc1cccc(C2NC(C(=O)O)CCC2C)c1 (stereo not given)
inactive: Potency [1] | activity change, negative = inhibition [2] -16.8% [at 11.4 µM] | Potency [3] | Potency [4]

Cc1c(OCc2ccccc2)cccc1OCc1ccccc1
inactive: Potency [1] | activity change, negative = inhibition [2] -25.2% [at 11.4 µM] | Potency [3] | Potency [4]

CC1CCC(C(=O)O)NC1c1ccc(C#CCN(C)C)cc1 (stereo not given)
inactive: Potency [1] | activity change, negative = inhibition [2] -30.5% [at 11.4 µM] | Potency [3] | Potency [4]

COc1ccc(OC)c(C2OCCC=CC2C)c1 (stereo not given)
inactive: Potency [1] | activity change, negative = inhibition [2] -16.9% [at 11.4 µM] | Potency [3] | Potency [4]

Cc1ccc(C#CC2C=CC(Oc3ccc4c(c3)OCO4)C(CO)O2)c(C)c1 (stereo not given)
inactive: Potency [1] | activity change, negative = inhibition [2] -16.9% [at 11.4 µM] | Potency [3] | Potency [4]

Cc1ccccc1OC1C=CC(c2ccccc2)OC1CO (stereo not given)
active: Potency [4] 5.01 µM
inactive: Potency [1] | activity change, negative = inhibition [2] -11.7% [at 11.4 µM] | Potency [3]

COC(=O)NC(c1ccccc1)[C@@]1(C(=O)OC)CCCC1=O (stereo not given in full)
inactive: Potency [1] | activity change, negative = inhibition [2] -15.7% [at 11.4 µM] | Potency [3] | Potency [4]

COC(=O)NC(/C=C/c1ccco1)[C@@]1(C(=O)OC)CCCC1=O (stereo not given in full)
inactive: Potency [1] | activity change, negative = inhibition [2] 2.43% [at 11.4 µM] | Potency [3] | Potency [4]

OCC1OC(c2ccccc2)C=CC1Oc1ccc(C2CCCC2)cc1 (stereo not given)
inactive: Potency [1] | activity change, negative = inhibition [2] -14.3% [at 11.4 µM] | Potency [3] | Potency [4]

COC(=O)NC(/C(C(=O)OC)=C(\C)NCc1ccccc1)c1ccco1 (stereo not given)
inactive: Potency [1] | activity change, negative = inhibition [2] -20.3% [at 11.4 µM] | Potency [3] | Potency [4]
